# Screening data: PubChem, National Center for Advancing Translational Sciences (NCATS)
# In the library only some 2.9% were active in any assay of this set; here they are far more common.
# Nrf2 ARE act: qHTS of Nrf2 Activators; AREc32 ARE-luciferase reporter (MCF7-derived line), luminescence, 24 h; AID 624171, 2012; 410,000 tested, 0.31% active; Potency, µM (series often up to 46.1 µM), inactives show top-dose activation, most hits filed as activators; note: % of control where 0% means no effect; nearly all actives have a fitted effect of over 65% in size
#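 Luciferase luminescence (Steady-Glo, 30 min at room temperature) served as the read-out of ARE activation in AREc32 cells treated with compounds for 24 hr at 37 deg C.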
# ATXN viability: Viability Counterscreen for Primary qHTS for Inhibitors of ATXN expression; S2 cells (HEK-293 line with an ATXN2-luciferase reporter) viability, CellTiter-Fluor protease fluorescence, 24 h; Potency, µM (top dose mostly 56.7 µM), most hits filed as cytotoxic; 400,000 tested, 0.49% active; AID 651635, 2014; note: nearly all actives have a fitted effect of over 40% in size
# Nrf2 inh: Nrf2 qHTS screen for inhibitors. A549 ARE-Fluc reporter, luciferase luminescence, 18-24 h. Potency, µM (doses to about 46 µM), without a hit: at the top dose activity change, negative = inhibition, most hits filed as inhibitors. 360,000 tested, 2.1% active; note: % is set by controls: 0 for no effect and ±100 for the full control effect; nearly all actives have a fitted effect of over 60% in size
#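 Two sequential reads on A549 ARE_Fluc cells exposed to compound for 18-24 h: a CellTiter-Fluor fluorescence read for viability, then a luciferase luminescence read for Nrf2/ARE activity.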
# A549 tox: Nrf2 qHTS screen for inhibitors: counterscreen for cytotoxicity; A549 ARE-Fluc cells, CellTiter-Fluor viability, 18-24 h; Potency, µM (top dose mostly 46 µM), inactives show top-dose activity change, negative = cytotoxicity, most hits filed as inhibitors; 390,000 tested, 0.16% active; AID 504648, 2011; note: % is set by controls: 0 for no effect and ±100 for the full control effect
#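 A549 ARE_Fluc cells in 5% FBS OPTI-MEM were exposed to compounds in concentration-response for 18-24 h at 37 deg C. Viability was read by CellTiter-Fluor fluorescence (Ex 405/Em 525) after 30 min, before the luciferase read.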
# ATXN2 expr inh: Primary qHTS for Inhibitors of ATXN expression | HEK-293 ATXN2-luciferase reporter, luminescence, 24 h | Potency, µM (highest dose often 57 µM), for inactives: at the top dose activity change, negative = inhibition, most hits filed as inhibitors | 360,000 tested, 0.72% active | AID 1745845, 2022; note: % is set by controls: 0 for no effect and ±100 for the full control effect; nearly all actives have a fitted effect of over 55% in size
#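 ATXN2-luciferase reporter cells (luciferase flanked by upstream and downstream ATXN2 gene portions) were treated 24 h at 37 °C with compounds at up to 57 uM. SteadyGlo luminescence gave expression; GF-AFC fluorescence gave viability.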
# An asterisk follows results filed as active; i = inactive; ? = inconclusive; · = not tested or not shown; ! = repeats disagree; [ ] = remark or other dose. Calls come from the whole dose curve; as a rule, active = well fitted curve in the direction sought with a large enough effect; inconclusive = small, poorly fitted or top-dose-only effect, or another doubt; inactive = no such curve, though single readings can be large; an effect the other way counts as inactive or inconclusive. Potency is the fitted concentration of half-maximal effect.
SMILES,Nrf2 ARE act,ATXN viability,Nrf2 inh,A549 tox,ATXN2 expr inh
C=CCNC(=S)NC(=O)c1ccc(C)c(Br)c1,5%,i,?,8%,14%
CCN(C(=O)C=Cc1ccco1)c1ccccc1,14µM*,i,3%,4%,2%
COc1ccc(CNC(=O)CSc2ccc(Br)cc2)cc1OC,-1%,i,23µM*,1%,-13%
CCOC(=O)c1c(Nc2cccc(C)c2)nnc(-c2ccccc2)c1-c1ccccc1,2%,i,18µM*,-16%,?
COc1ccc(Cc2c(-c3ccccc3)nc3c4ccccc4ccn23)c(C)c1,5µM*,?,·,·,6%
Cc1cccc(NC(=O)[C@H](Cc2c[nH]c3ccccc23)NC(=O)[C@@H]2Cc3ccccc3CN2)c1,4%,?,?,2%,-12%
ClC(Cl)c1nnc(-c2ccccc2)c(-c2c[nH]c3ccccc23)n1,4%,i,10µM*,?,-19%
O=C1c2ccccc2CCCC12N=NCC2c1cccc2ccccc12 (stereo unspecified),0%,i,16µM*,-4%,?
COc1ccc(-c2[nH]c(-c3ccc(OC)c(OC)c3)nc2SCC(=O)Nc2ccccc2)cc1,4%,?,23µM*,?,-25%
CCc1noc(C)c1C(=O)Oc1ccc(N(C)S(=O)(=O)c2ccc(C)cc2)cc1,1%,i,?,-6%,?
Cc1oc2c(c(=O)c1C)C(=O)CC(c1ccccc1)C2 (stereo unspecified),0%,i,·,-1%,-6%
Cc1ccc(C)c(NC(=O)Cn2cc(S(=O)(=O)N3CCCC3)c(S(=O)(=O)N3CCCC3)c2)c1,0%,i,?,6%,7%
C[C@H](CO)N1C[C@H](C)[C@@H](CN(C)Cc2cccc(O)c2)OCc2cnnn2CCCC1=O,-2%,i,·,·,1%
O=C(CSc1nc2nn(-c3ccccc3)c(=O)c-2c2n1CCCCC2)Nc1ccc(F)c(F)c1,-1%,i,18µM*,?,-27%
CC(=O)c1c(O)c2ccccc2n(C2CCCCC2)c1=O,0%,i,-23%,-17%,-5%
O=C(NCc1ncc(C(F)(F)F)cc1Cl)Nc1ccccc1,2%,i,?,3%,0%
CCOc1ccc(NC(=O)C(C)SC(N)=O)cc1 (stereo unspecified),0%,i,2%,-10%,6%
CCN(Cc1nc2ccccc2c(=O)[nH]1)C(=O)c1ccc(C)c(NC(=O)c2ccco2)c1,2%,i,16µM*,-10%,·
CCc1ccc(NC(=O)C(C)OC(=O)CN2C(=O)NC3(CCCC3)C2=O)cc1 (stereo unspecified),3%,i,15%,-5%,·
CC(=O)Nc1ccc(C2NC(=S)N(c3ccccc3C(F)(F)F)C(C)=C2C(=O)N2CCOCC2)cc1 (stereo unspecified),3%,i,11%,0%,-12%[11.3 µM]
O=C(O)CCCn1cc(NC(=O)COc2cc(F)ccc2[N+](=O)[O-])cn1,-1%,i,1%,-19%,-5%
CCCCN1CC(C)(C)[C@H](CC(=O)Nc2ccccc2)C1=O,2%,i,·,·,-4%
O=C(N/N=C/c1cc([N+](=O)[O-])ccc1O)c1cc(-c2ccccc2)nc2ccccc12,0%,?,?,-11%,10µM*
COc1cccc(OC)c1C(=O)OCC(=O)NCc1ccco1,2%,i,8%,0%,9%
COC(=O)c1cc(COC(=O)COc2ccc(C)c(C)c2)oc1C,0%,i,-11%,-2%,21%
SMILES,Nrf2 ARE act,ATXN viability,Nrf2 inh,A549 tox,ATXN2 expr inh
Nc1cc2c3c(cccc3c1)C(=O)N(CCN1CCCC1)C2=O,3%,?,13µM*,?,?
CCCC(=O)N1CCC1(C)C(=O)Nc1ccccc1C(C)(C)C (stereo unspecified),-1%[9.22 µM],i,·,·,10%
CCC1=C(OC(=O)N(CC)CC)N2C(=O)OC(=NCc3ccccc3)[C@]2(C)[C@H]2C1=CC[C@H]1C(=O)NC(=O)[C@H]12,1%,i,18µM*,-25%,0%
Cc1cc(OCC(=O)Nc2cc(S(=O)(=O)N3CCOCC3)ccc2N2CCCC2)ccc1C(C)C,-1%,i,16µM*,-21%,-14%
O=C1c2cccc3cccc(c23)C(=O)N1CC1CCN(CC(O)COc2ccc3ccccc3c2)CC1 (stereo unspecified),-3%,i,?,?,?
Cc1cccc(NC(=S)NC(=O)c2ccco2)c1C,9%,i,8%,2%,12%
NC1=NC[C@@H](CC2CCCCC2)N1CCc1cc(C(F)(F)F)cc(C(F)(F)F)c1,-3%,18µM*,-6%,-9%,20µM*
Cc1ccc(C(=O)NNC(=S)NC(=O)c2ccc(Cl)cc2)cc1,-1%,i,16µM*,?,?
O=C(Oc1ccc(Cl)c(Cl)c1)C1=CC=CN2CCS(=O)(=O)N=C12,-1%,i,2%,-3%,-16%
O=C(CCS(=O)(=O)c1cc2c(cc1Cl)NC(=O)CO2)NCc1ccc(Cl)cc1,-1%,i,-13%,13%,-15%
CCOc1cc(CNCCSc2nnnn2C)ccc1OCc1ccc(Cl)cc1Cl,-3%,i,-27%,?,?
O=C(N/N=C/C(Cl)=C/c1ccccc1)c1cnccn1,11µM*,?,?,-3%,-13%
CC(=O)c1c(C)[nH]c(C(=O)CN2CCN(S(=O)(=O)c3ccccc3F)CC2)c1C,6%,i,26µM*,-13%,-2%
CCOc1ccc(NS(=O)(=O)c2cc(NC(=O)c3ccc(C)cc3)ccc2Cl)cc1,0%,?,?,?,-24%
CCc1ccc(/C=C2\SC(=S)N(CCC(=O)Nc3cc(C)on3)C2=O)cc1,-1%,?,6.5µM*,2%,?
CCc1ccc(-c2cc(C)no2)cc1S(=O)(=O)Nc1cc(OC)c(OC)c(OC)c1,0%,·,1%,5%,·
CCc1ccc(S(=O)(=O)Nc2cccc(C3OCCCO3)c2)cc1,0%,i,10µM*,-2%,-3%[11.3 µM]
COC(=O)c1sccc1NC(=O)c1ccc(Br)o1,5.6µM*,i,27%,0%,2%
N=C1/C(=C\c2ccc(OC(=O)c3ccccc3)cc2)C(=O)N=C2SC(N3CCOCC3)=NN12,5%,i,-5%,-7%,8%
Cc1ccc(OCCn2c(NC(=O)c3ccco3)nc3ccccc32)cc1,4%,i,-25%,-12%,?
Cc1ccc2nc(CN(C)C(=O)[C@H]3O[C@@H](n4ccc(=O)[nH]c4=O)[C@H](O)[C@@H]3O)[nH]c2c1,-2%,i,·,·,-3%
